Data as given in PMC10726135, “HNF4α isoforms regulate the circadian balance between carbohydrate and lipid metabolism in the liver”.
Whole data set: some 18,000 sequences, median “log2 normalized intensity” near 0.36, cut for the highest 2% near 7.3. Many of the other results were omitted from the sample, so the highest values are more common in it than they were.

These sequences were tested against T1, HNF4alpha8 (COS-7 nuclear extract) (Homo sapiens, UniProt P41235-5 1-452) (assay: protein-binding microarray; COS-7 nuclear extract on double-stranded Agilent 4x180k PBM; binding buffer, salt, pH and temperature not given in the material; high values mean tight binding). Conditions: chain copies: 2; label: 3' end of strand 1 on the slide; dsDNA, one strand shown.
T1 sequence: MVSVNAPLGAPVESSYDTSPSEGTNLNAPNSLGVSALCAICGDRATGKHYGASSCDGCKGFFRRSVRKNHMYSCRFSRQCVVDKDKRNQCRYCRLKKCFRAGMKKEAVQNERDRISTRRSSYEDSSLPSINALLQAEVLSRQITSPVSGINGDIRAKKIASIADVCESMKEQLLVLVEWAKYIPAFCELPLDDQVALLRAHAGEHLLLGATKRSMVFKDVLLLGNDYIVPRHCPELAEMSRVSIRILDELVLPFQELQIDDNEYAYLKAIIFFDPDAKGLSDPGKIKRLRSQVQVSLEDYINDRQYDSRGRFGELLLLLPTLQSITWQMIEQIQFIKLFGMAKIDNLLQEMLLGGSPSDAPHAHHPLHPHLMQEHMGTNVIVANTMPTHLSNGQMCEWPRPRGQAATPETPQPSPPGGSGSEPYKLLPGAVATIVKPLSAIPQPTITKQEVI
In short: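 Nuclear extracts from COS-7 cells expressing a transiently transfected human HNF4α isoform were put on a custom Agilent SurePrint G3 4x180k array carrying ~44,000 double-stranded ~60-nt test sequences in quadruplicate. Imaging used an Agilent G2565CA scanner at 2-µm resolution. Binding signal is the background-corrected, normalized gProcessedSignal from Agilent software.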

Sequence | binding signal
AAAATACCTGGAAGTATTTATTGAGCACACGCCTAGGGAGATTAGAGTATCGGTCGA | -0.121 log2 normalized intensity
TCACAATGGGGCATGACTTGTTATCACCTGGCCTAGGGAGATTAGAGTATCGGTCGA | 0.285 log2 normalized intensity
GGATAATGATAAAGAGATTGGACTTTGGCCGCCTAGGGAGATTAGAGTATCGGTCGA | 9.44 log2 normalized intensity
TCTGGTGCCAAGGAGCCTCTGCAACCTTTGGCCTAGGGAGATTAGAGTATCGGTCGA | 3.43 log2 normalized intensity
TGACCTTTGCCTCATTCTTATTGCCTCATGGCCTAGGGAGATTAGAGTATCGGTCGA | 4.2 log2 normalized intensity
CCCCATATCCAGTCAATCCCGTGGACTTTGGCCTAGGGAGATTAGAGTATCGGTCGA | 6.13 log2 normalized intensity
GACTATTTTATTTTCCCCCTTTGAAGTCTGGCCTAGGGAGATTAGAGTATCGGTCGA | 3.2 log2 normalized intensity
CTTTGTAGCACTTTGGACCTCCACTTTGGAGCCTAGGGAGATTAGAGTATCGGTCGA | 3.36 log2 normalized intensity
ACTACTAACCGAAAGTCTGACCCTTGACCAGCCTAGGGAGATTAGAGTATCGGTCGA | 7.2 log2 normalized intensity
AGGTGTAACCTGCTCTCTCATGCCCTTTGCGCCTAGGGAGATTAGAGTATCGGTCGA | 4.81 log2 normalized intensity
GCTTGAGCGAGACAGCGGGTGTTTCTGGGAGCCTAGGGAGATTAGAGTATCGGTCGA | 0.72 log2 normalized intensity
TCACCAGGATGGGCCATGACCTTTACCCCCGCCTAGGGAGATTAGAGTATCGGTCGA | 10 log2 normalized intensity
CCTGAGGTGTGAGAGGGCAAAGGTCACAGCGCCTAGGGAGATTAGAGTATCGGTCGA | 8.73 log2 normalized intensity
TGGCACTGAAGAATGTCTAAATCTGAAGGAGCCTAGGGAGATTAGAGTATCGGTCGA | -0.983 log2 normalized intensity
AAGATTTATCAGGTCTTTCTTTCAGAACAGGCCTAGGGAGATTAGAGTATCGGTCGA | 0.553 log2 normalized intensity
GGCTAGACTTTAACCCCCTTGTCTTCCTCAGCCTAGGGAGATTAGAGTATCGGTCGA | 4.16 log2 normalized intensity
AAAAGGATGCTAGGTTTGTGAGTCCAAAGGGCCTAGGGAGATTAGAGTATCGGTCGA | 5.08 log2 normalized intensity
TTAATACTTTGGAACTCAGTTAATGTACAGGCCTAGGGAGATTAGAGTATCGGTCGA | 1.59 log2 normalized intensity
TTTCTGTTTGTCTTACTGTGTTGTCGTATTGCCTAGGGAGATTAGAGTATCGGTCGA | 2.11 log2 normalized intensity
TATGTGCTCACTCCTGGGACAAGGACTTTGGCCTAGGGAGATTAGAGTATCGGTCGA | 3.11 log2 normalized intensity
ACTACCTCTTTAGGCTGGACTCTGACCCATGCCTAGGGAGATTAGAGTATCGGTCGA | 7.54 log2 normalized intensity
CAACAGGTGTTAAAATAACGACCTTTGGGCGCCTAGGGAGATTAGAGTATCGGTCGA | 6.57 log2 normalized intensity

Sequence | binding signal
GACTTTGAACTTCATGTGTGGTGCAGATTCGCCTAGGGAGATTAGAGTATCGGTCGA | 2.1 log2 normalized intensity
TCTACTCCCTGTTCTTACACCTGCTCCCCTGCCTAGGGAGATTAGAGTATCGGTCGA | 2.97 log2 normalized intensity
AGGGGCTATTTCTGACCTTTGCACCAGAGAGCCTAGGGAGATTAGAGTATCGGTCGA | 7.69 log2 normalized intensity
TCAGGTGTTGCTCTCTTGCCATTCGTGGATGCCTAGGGAGATTAGAGTATCGGTCGA | 0.994 log2 normalized intensity
TTTGCCATTTGGAGAGAGTTTGGCCCCAGTGCCTAGGGAGATTAGAGTATCGGTCGA | 2.83 log2 normalized intensity
CGACCTCCCCGTCACCCTCCCCGCCACCCCGCCTAGGGAGATTAGAGTATCGGTCGA | 7.01 log2 normalized intensity
CCCTCCCTAAATCCAGAGGTATTTGGCCCAGCCTAGGGAGATTAGAGTATCGGTCGA | 1.83 log2 normalized intensity
TTGTCCTTAGACAGTAACCCTTGAGCTCTGGCCTAGGGAGATTAGAGTATCGGTCGA | 3.73 log2 normalized intensity
CCTTACCTCCATTAACTAACCTTTGAACCAGCCTAGGGAGATTAGAGTATCGGTCGA | 7.58 log2 normalized intensity
TAGGCATGCAAACTTTGTTTAATGATTGCAGCCTAGGGAGATTAGAGTATCGGTCGA | 0.0707 log2 normalized intensity
TCATGGCTCACTGCACCTTGACCTCCTGGGGCCTAGGGAGATTAGAGTATCGGTCGA | 5.78 log2 normalized intensity
AGTGCACCTTAATAAGCACATTCCTTTCCCGCCTAGGGAGATTAGAGTATCGGTCGA | -0.98 log2 normalized intensity
TGCCCTTGACTTTTTGTGGGGGCAGATGTTGCCTAGGGAGATTAGAGTATCGGTCGA | 2.31 log2 normalized intensity
CCTAGGTGCTGAAGATGCAACAGTGACCCAGCCTAGGGAGATTAGAGTATCGGTCGA | 3.1 log2 normalized intensity
AGGAGGAGGTTCCTGGAACTCTGACCTTTGGCCTAGGGAGATTAGAGTATCGGTCGA | 6.98 log2 normalized intensity
GGACTTTGGTGTCTGACAGATAAGATTTGGGCCTAGGGAGATTAGAGTATCGGTCGA | 2.62 log2 normalized intensity
TCTGCTTGCCATTAATGAAAACTGCACTTCGCCTAGGGAGATTAGAGTATCGGTCGA | 2.38 log2 normalized intensity
AGCTCGCTCAGCTGGTTGCCCCTTTGACCCGCCTAGGGAGATTAGAGTATCGGTCGA | 8.48 log2 normalized intensity
TGGTGCAAAGGTCAGGACAAGGCTCTGGTGGCCTAGGGAGATTAGAGTATCGGTCGA | 4.55 log2 normalized intensity
GGAACCCCACCCCCACGCCCCCCAGCGGAAGCCTAGGGAGATTAGAGTATCGGTCGA | 7.38 log2 normalized intensity
GCTCTAGACATCGACCTTTGTGGGCTTCAGGCCTAGGGAGATTAGAGTATCGGTCGA | 3.19 log2 normalized intensity
GGCGAGTGTGCAATTAGAGCAAAGGTTACTGCCTAGGGAGATTAGAGTATCGGTCGA | 3.57 log2 normalized intensity
